According to the supplement of paper PMC6522484:
± gives the standard deviation of the averaged measurements.

Columns and labels:
DLD1 [1] = assay: cell viability (CellTiter-Glo) relative to plate median (fraction of plate median); higher = more viable cells; conditions: 5 µM; treatment time 24 h; reporter: 7TFP
Procedure, shortened: (§1)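 Normalisation used webcellHTS2 in additive mode without log transformation, scaling each well's luminescence to the plate median. The luminescence was firefly luciferase or CellTiterGlo, read on a Tecan F500 from parallel plates of colorectal cancer cells stably transduced with lentiviral TCF/Wnt firefly luciferase reporters. Those cells had been given library compounds at a final 5 µM for 24 h, and two independent replicates were averaged.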

HCT116 = assay: as above; conditions: 5 µM; treatment time 24 h; reporter: TCF4/Wnt
Procedure, shortened: as §1

SW480 [2] = assay: as above; conditions: 5 µM; treatment time 24 h; reporter: 7TFP
Procedure, shortened: as §1

DLD1 [3] = assay: TCF/Wnt firefly luciferase reporter signal relative to plate median (fraction of plate median); higher = higher Wnt reporter signal; conditions: 5 µM; treatment time 24 h; reporter: 7TFP
Procedure, shortened: as §1

SW480 [4] = assay: as above; conditions: 5 µM; treatment time 24 h; reporter: 7TFP
Procedure, shortened: as §1

Structure (SMILES): CC1(C)C(O[C@@H]2OC[C@@H](O)[C@H](O)[C@H]2O)CC[C@]23CC24CC[C@]2(C)[C@@H]([C@@]5(C)CC[C@@H](C(C)(C)O)O5)[C@H](O)C[C@@]2(C)C4C[C@@H](O[C@@H]2O[C@H](CO)[C@@H](O)[C@H](O)[C@H]2O)C13 (stereo not given in full)
- cell viability (DLD1 [1]): 0.987 ± 0.033
- cell viability (HCT116): 0.961 ± 0.016
- cell viability (SW480 [2]): 0.9815 ± 0.0064
- TCF/Wnt firefly luciferase reporter signal (DLD1 [3]): 1 ± 0.011
- TCF/Wnt firefly luciferase reporter signal (SW480 [4]): 1.075 ± 0.0071

Structure (SMILES): COc1cc2c(cc1OC)[C@@H]1C(=O)c3ccc4c(c3O[C@@H]1CO2)C=CC(C)(C)O4
- cell viability (DLD1 [1]): 1.09 ± 0.021
- cell viability (HCT116): 0.79 ± 0.14
- cell viability (SW480 [2]): 1.02 ± 0.094
- TCF/Wnt firefly luciferase reporter signal (DLD1 [3]): 0.9 ± 0.1
- TCF/Wnt firefly luciferase reporter signal (SW480 [4]): 0.884

Structure (SMILES): COc1cc(C)c(C(=O)O)c(O)c1
- cell viability (DLD1 [1]): 1.05 ± 0.014
- cell viability (HCT116): 1.11 ± 0.14
- cell viability (SW480 [2]): 1 ± 0.037
- TCF/Wnt firefly luciferase reporter signal (DLD1 [3]): 0.924 ± 0.0085
- TCF/Wnt firefly luciferase reporter signal (SW480 [4]): 0.986 ± 0.02

Structure (SMILES): CCCCOc1ccc(C(=O)CCN2CCCCC2)cc1
- cell viability (DLD1 [1]): 0.832 ± 0.12
- cell viability (HCT116): 0.87 ± 0.033
- cell viability (SW480 [2]): 0.931 ± 0.045
- TCF/Wnt firefly luciferase reporter signal (DLD1 [3]): 1.09 ± 0.23
- TCF/Wnt firefly luciferase reporter signal (SW480 [4]): 1.17 ± 0.092

Structure (SMILES): N[C@@H](C=O)[C@@H](O[C@@H]1O[C@H](C(=O)O)[C@@H](O)[C@H](O)[C@H]1O)[C@@H](O)[C@H](O)CO
- cell viability (DLD1 [1]): 1.02
- cell viability (HCT116): 1.14 ± 0.22
- cell viability (SW480 [2]): 1 ± 0.054
- TCF/Wnt firefly luciferase reporter signal (DLD1 [3]): 0.939 ± 0.029
- TCF/Wnt firefly luciferase reporter signal (SW480 [4]): 1 ± 0.078

Structure (SMILES): Nc1ccc(S(=O)(=O)Nc2ccc(Cl)nn2)cc1
- cell viability (DLD1 [1]): 1.06 ± 0.096
- cell viability (HCT116): 1.03 ± 0.035
- cell viability (SW480 [2]): 1.08 ± 0.05
- TCF/Wnt firefly luciferase reporter signal (DLD1 [3]): 0.954 ± 0.028
- TCF/Wnt firefly luciferase reporter signal (SW480 [4]): 1.09 ± 0.042

Structure (SMILES): CC(=O)O[C@H]1CC[C@]2(C)[C@H]3CC=C4[C@@H]5CC(C)(C)CC[C@]5(C(=O)O)CC[C@@]4(C)[C@]3(C)CC[C@H]2C1(C)C
- cell viability (DLD1 [1]): 1.06 ± 0.05
- cell viability (HCT116): 1.11 ± 0.11
- cell viability (SW480 [2]): 1.02 ± 0.033
- TCF/Wnt firefly luciferase reporter signal (DLD1 [3]): 1.03
- TCF/Wnt firefly luciferase reporter signal (SW480 [4]): 1.03 ± 0.021

Structure (SMILES): O=C1CCC(N2C(=O)c3ccccc3C2=O)C(=O)N1 (stereo not given)
- cell viability (DLD1 [1]): 0.939 ± 0.1
- cell viability (HCT116): 0.972 ± 0.04
- cell viability (SW480 [2]): 0.953 ± 0.03
- TCF/Wnt firefly luciferase reporter signal (DLD1 [3]): 1.23 ± 0.16
- TCF/Wnt firefly luciferase reporter signal (SW480 [4]): 0.887 ± 0.018

Structure (SMILES): CC(C)NCC(O)COc1ccc(COCCOC(C)C)cc1 (stereo not given)
- cell viability (DLD1 [1]): 0.948 ± 0.017
- cell viability (HCT116): 0.99 ± 0.0057
- cell viability (SW480 [2]): 0.933 ± 0.0028
- TCF/Wnt firefly luciferase reporter signal (DLD1 [3]): 1.03 ± 0.042
- TCF/Wnt firefly luciferase reporter signal (SW480 [4]): 0.964 ± 0.066

Structure (SMILES): CC(C)C[C@H]1C(=O)N2CCC[C@H]2C(=O)N1O [Cyclo(hydroxyleucylprolyl)]
- cell viability (DLD1 [1]): 0.978 ± 0.074
- cell viability (HCT116): 0.973 ± 0.081
- cell viability (SW480 [2]): 0.988 ± 0.088
- TCF/Wnt firefly luciferase reporter signal (DLD1 [3]): 0.949 ± 0.0042
- TCF/Wnt firefly luciferase reporter signal (SW480 [4]): 1.05 ± 0.071

Structure (SMILES): CC(C)(Oc1ccc(C2CC2(Cl)Cl)cc1)C(=O)O (stereo not given)
- cell viability (DLD1 [1]): 1.06 ± 0.05
- cell viability (HCT116): 0.968 ± 0.074
- cell viability (SW480 [2]): 1.06 ± 0.014
- TCF/Wnt firefly luciferase reporter signal (DLD1 [3]): 0.943 ± 0.18
- TCF/Wnt firefly luciferase reporter signal (SW480 [4]): 0.963 ± 0.17

Structure (SMILES): COC1=CC(=O)C[C@@H](C)[C@]12Oc1c(Cl)c(OC)cc(OC)c1C2=O
- cell viability (DLD1 [1]): 0.937 ± 0.055
- cell viability (HCT116): 1.02 ± 0.057
- cell viability (SW480 [2]): 0.865 ± 0.038
- TCF/Wnt firefly luciferase reporter signal (DLD1 [3]): 0.929 ± 0.094
- TCF/Wnt firefly luciferase reporter signal (SW480 [4]): 0.89 ± 0.17

Structure (SMILES): CC(CCC(=O)O)C1CCC2C3CCC4CC(O)CCC4(C)C3C=CC12C (stereo not given)
- cell viability (DLD1 [1]): 1.03 ± 0.021
- cell viability (HCT116): 0.943 ± 0.12
- cell viability (SW480 [2]): 1.005 ± 0.0071
- TCF/Wnt firefly luciferase reporter signal (DLD1 [3]): 0.902 ± 0.071
- TCF/Wnt firefly luciferase reporter signal (SW480 [4]): 0.964 ± 0.02

Structure (SMILES): COc1cc2ccc(=O)oc2c(OC)c1OC
- cell viability (DLD1 [1]): 1.05 ± 0.075
- cell viability (HCT116): 1.05 ± 0.064
- cell viability (SW480 [2]): 1.025 ± 0.0071
- TCF/Wnt firefly luciferase reporter signal (DLD1 [3]): 0.993 ± 0.081
- TCF/Wnt firefly luciferase reporter signal (SW480 [4]): 0.931 ± 0.045

Structure (SMILES): CCn1cc(C(=O)O)c(=O)c2cnc(N3CCCC3)nc21
- cell viability (DLD1 [1]): 0.983 ± 0.025
- cell viability (HCT116): 1 ± 0.029
- cell viability (SW480 [2]): 0.955 ± 0.02
- TCF/Wnt firefly luciferase reporter signal (DLD1 [3]): 0.856 ± 0.055
- TCF/Wnt firefly luciferase reporter signal (SW480 [4]): 0.978 ± 0.046

Structure (SMILES): CN(C)CCCO[C@@H]1[C@H]2OC(C)(C)O[C@H]2O[C@@H]1[C@H](O)CO
- cell viability (DLD1 [1]): 1.04 ± 0.06
- cell viability (HCT116): 0.9935 ± 0.0064
- cell viability (SW480 [2]): 0.96 ± 0.038
- TCF/Wnt firefly luciferase reporter signal (DLD1 [3]): 0.998 ± 0.14
- TCF/Wnt firefly luciferase reporter signal (SW480 [4]): 0.972 ± 0.029

Structure (SMILES): CCOC(=O)NNc1nncc2ccccc12
- cell viability (DLD1 [1]): 0.981 ± 0.07
- cell viability (HCT116): 1.01 ± 0.014
- cell viability (SW480 [2]): 0.981 ± 0.056
- TCF/Wnt firefly luciferase reporter signal (DLD1 [3]): 0.85 ± 0.045
- TCF/Wnt firefly luciferase reporter signal (SW480 [4]): 0.784 ± 0.069

Structure (SMILES): COC1=CC(=O)C(O)=C/C1=C\C=C\c1ccccc1
- cell viability (DLD1 [1]): 1 ± 0.013
- cell viability (HCT116): 1.06 ± 0.12
- cell viability (SW480 [2]): 1 ± 0.057
- TCF/Wnt firefly luciferase reporter signal (DLD1 [3]): 1.1 ± 0.064
- TCF/Wnt firefly luciferase reporter signal (SW480 [4]): 0.905 ± 0.1

Structure (SMILES): COc1c(-c2coc3cc4c(cc3c2=O)CC(OC(C)=O)C(C)(C)O4)ccc2c1C=CC(C)(C)O2 (stereo not given)
- cell viability (DLD1 [1]): 0.961 ± 0.0085
- cell viability (HCT116): 0.887 ± 0.077
- cell viability (SW480 [2]): 1.01 ± 0.045
- TCF/Wnt firefly luciferase reporter signal (DLD1 [3]): 1.01 ± 0.32
- TCF/Wnt firefly luciferase reporter signal (SW480 [4]): 1.1 ± 0.16

Structure (SMILES): C/C=C/C/C=C/CCC(=O)[C@H]1O[C@H]1C(N)=O [Cerulenin]
- cell viability (DLD1 [1]): 0.927 ± 0.092
- cell viability (HCT116): 0.951 ± 0.069
- cell viability (SW480 [2]): 0.946 ± 0.018
- TCF/Wnt firefly luciferase reporter signal (DLD1 [3]): 1.01 ± 0.11
- TCF/Wnt firefly luciferase reporter signal (SW480 [4]): 0.993 ± 0.025

Structure (SMILES): COC1=CC(=O)c2c(O)c3c(c(O)c2C1=O)OC1(Oc2c(cc4cc(C)oc(=O)c4c2O)C2OC21)C3O (stereo not given) [Griseorhodin A]
- cell viability (DLD1 [1]): 1.09 ± 0.11
- cell viability (HCT116): 1.01 ± 0.04
- cell viability (SW480 [2]): 1.05 ± 0.021
- TCF/Wnt firefly luciferase reporter signal (DLD1 [3]): 0.925 ± 0.057
- TCF/Wnt firefly luciferase reporter signal (SW480 [4]): 1.01 ± 0.014

Structure (SMILES): c1coc(CNc2ncnc3[nH]cnc23)c1
- cell viability (DLD1 [1]): 0.913 ± 0.09
- cell viability (HCT116): 0.845 ± 0.17
- cell viability (SW480 [2]): 0.958 ± 0.04
- TCF/Wnt firefly luciferase reporter signal (DLD1 [3]): 0.996 ± 0.1
- TCF/Wnt firefly luciferase reporter signal (SW480 [4]): 1.04 ± 0.042

Structure (SMILES): CC(C)[C@H](NC(=O)[C@@H]1CCCN1)C(=O)N1CCNC(=O)C1=O [Prolyl-valyl-diketopiperazine]
- cell viability (DLD1 [1]): 1.04 ± 0.12
- cell viability (HCT116): 1.14 ± 0.092
- cell viability (SW480 [2]): 1.07 ± 0.05
- TCF/Wnt firefly luciferase reporter signal (DLD1 [3]): 0.919 ± 0.013
- TCF/Wnt firefly luciferase reporter signal (SW480 [4]): 0.962 ± 0.021

Structure (SMILES): CC(=O)Nc1nnc(S(N)(=O)=O)s1
- cell viability (DLD1 [1]): 0.981 ± 0.055
- cell viability (HCT116): 0.907 ± 0.11
- cell viability (SW480 [2]): 0.989 ± 0.016
- TCF/Wnt firefly luciferase reporter signal (DLD1 [3]): 0.865 ± 0.044
- TCF/Wnt firefly luciferase reporter signal (SW480 [4]): 1.09 ± 0.092

Structure (SMILES): CC1(C)C[C@@H]2C(=O)CC[C@H]3O[C@]3(C)CC[C@H]21
- cell viability (DLD1 [1]): 1.09 ± 0.057
- cell viability (HCT116): 1.01 ± 0.073
- cell viability (SW480 [2]): 1.02
- TCF/Wnt firefly luciferase reporter signal (DLD1 [3]): 1.03 ± 0.047
- TCF/Wnt firefly luciferase reporter signal (SW480 [4]): 0.985 ± 0.036
